pPAFAH inh: pPAFAH (human) enzyme inhibition. Q13093. recombinant pPAFAH, FP-rhodamine probe fluorescence polarization. inhibition, % at 3.39 µM. 330,000 compounds, 1.5% hits;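 active = inhibition above the mean inhibition across the screen plus 3 SD, cut at about 25% in these data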;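 note: inhibitors block binding of the rhodamine activity-based probe so polarization drops; 0% = enzyme with DMSO and 100% = wells lacking pPAFAH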
PAFAH1B2 inh: inhibitors of human PAFAH1B2 | recombinant PAFAH1B2, FP-rhodamine activity probe, fluorescence polarization | 340,000 compounds, 1.2% hits | inhibition, % at 3.39 µM | P68402;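 active = inhibition above the mean of all tested compounds plus 3 SD, cut at about 24% in these data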;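 note: 0% = enzyme with DMSO and 100% = wells lacking PAFAH1B2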
Target sequence (P68402 whole entry, looked up): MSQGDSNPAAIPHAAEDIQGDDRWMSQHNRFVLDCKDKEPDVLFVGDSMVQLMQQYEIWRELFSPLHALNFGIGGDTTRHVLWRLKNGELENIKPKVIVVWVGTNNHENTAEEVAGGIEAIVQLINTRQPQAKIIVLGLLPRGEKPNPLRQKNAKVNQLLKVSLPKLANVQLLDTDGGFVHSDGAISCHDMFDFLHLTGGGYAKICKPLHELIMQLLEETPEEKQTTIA
PKA-R2B act: PKA-R2B complex activation; P22694+P31323; PKA-R2B holoenzyme dissociation, Cy5-IP20 fluorescence polarization; R2B truncated from residue 108, S112A mutant; 0% DMSO only, 100% 113 µM cGMP; activation, % at 11.4 µM; 340,000 compounds, 0.079% hits;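 active = activation above a cutoff set at the mean over all compounds plus 3 SD, cut at about 18% in these data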;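 note: higher means more holoenzyme dissociation and a rise in polarization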
PAFAH1B3 inh: PAFAH1B3 (human) inhibition. recombinant PAFAH1B3, FP-rhodamine probe, fluorescence polarization. inhibition, % at 3.39 µM. 340,000 compounds, 0.28% hits;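 active = inhibition above the screen-wide average of all tested compounds plus 3 SD, cut at about 25% in these data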;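 note: 0% = enzyme with DMSO only and 100% = wells lacking PAFAH1B3 protein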
PAFAH2 FP inh: inhibitors of human PAFAH2; inhibition, % at 3.39 µM; Q99487; AID 492956; recombinant PAFAH2, FP-rhodamine activity probe, fluorescence polarization; 340,000 compounds, 0.99% hits;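 active = inhibition above the mean over all tested compounds plus 3 SD, cut at about 30% in these data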;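 note: inhibitors block probe labeling of enzyme so polarization drops; 0% = enzyme with DMSO and 100% = wells lacking PAFAH2 protein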
PKA-R1A activ: activators of PKA-R1A complex | P00514+P68181 | PKA-R1A dissociation, Cy5-IP20 fluorescence polarization; scaled: DMSO 0%, 113 µM cGMP 100% | activation, % at 11.4 µM | 340,000 compounds, 0.083% hits | AID 504707;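 active = percent activation above the mean of all tested compounds plus 3 SD, cut at about 19% in these data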;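 note: higher means more PKAc released from R1A so a rise in polarization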
R1A FP artifact: fluorescence polarization artifact in PKA-R1A activator counter-screen; AID 504799; Cy5-IP20 peptide alone, fluorescence polarization artifact counterscreen; activation, % at 11.4 µM; shares compounds with PKA-R1A activ; 280 compounds, 7% hits;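 active = mean activation over triplicate runs exceeds the adjusted cutoff derived for the parent primary screen, cut at about 19% in these data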;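 note: no PKA protein present so any polarization rise reflects compound interference; 0% = tracer peptide mix alone and 100% = mix with added PKA catalytic subunit; higher means stronger polarization artifact and likely false positive in parent screen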
PKA-R1A act conf: PKA-R1A complex activation, confirmation; activation, % at 11.4 µM; shares compounds with PKA-R1A activ; 280 compounds, 9% hits; AID 504800; Cy5-IP20 fluorescence polarization, PKA-R1A holoenzyme dissociation;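 active = mean activation over replicate wells exceeds the adjusted hit threshold taken from the earlier primary screen, cut at about 20% in these data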;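 note: 0% = holoenzyme mix with DMSO only and 100% = cGMP-activated control wells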
Target sequence (P00514 whole entry, looked up): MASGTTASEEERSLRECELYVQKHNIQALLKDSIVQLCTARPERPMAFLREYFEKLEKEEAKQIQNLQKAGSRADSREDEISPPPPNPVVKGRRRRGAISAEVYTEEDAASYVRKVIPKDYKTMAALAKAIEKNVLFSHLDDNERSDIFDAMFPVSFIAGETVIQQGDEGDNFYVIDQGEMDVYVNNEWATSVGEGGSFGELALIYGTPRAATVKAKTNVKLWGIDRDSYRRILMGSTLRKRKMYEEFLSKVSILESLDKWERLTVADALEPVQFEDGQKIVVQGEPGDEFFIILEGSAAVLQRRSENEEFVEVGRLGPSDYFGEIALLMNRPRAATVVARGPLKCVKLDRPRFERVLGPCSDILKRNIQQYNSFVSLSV
An asterisk follows results filed as active; · = no result given. Shown are actives, neighbours in structure and some others; about 2.6% of the full set was active somewhere.

SMILES | pPAFAH inh | PAFAH1B2 inh | PKA-R2B act | PAFAH1B3 inh | PAFAH2 FP inh | PKA-R1A activ | R1A FP artifact | PKA-R1A act conf
C#Cc1ccc([C@@H]2C=C(C(=O)O)O[C@H](OCC)[C@H]2CCCO)cc1 | 7 | -6 | -9 | 3 | 4 | -2 | · | ·
O=C(CNc1ccccc1)N/N=C/c1ccc([N+](=O)[O-])cc1 | 15 | -6 | -11 | 4 | -9 | 22* | -2 | 3
N#CCc1ccc(NC(=O)Cn2c(=O)oc3ccccc32)cc1 | 4 | 1 | 8 | 1 | -3 | 2 | · | ·
COCCN(C(=O)CSc1nc2nc(C)cc(C)n2n1)c1c(N)n(Cc2ccccc2)c(=O)[nH]c1=O | 3 | 1 | -1 | 1 | 0 | 20* | 5 | 3
CC(NC(=O)NCCCn1ccnc1)(C(F)(F)F)C(F)(F)F | 4 | 2 | -4 | 1 | 1 | 21* | 0 | 2
COc1ccc(CCNC(=O)C(C)OC(=O)c2nsc(Cl)c2Cl)cc1OC (configuration not stated) | 5 | 1 | -11 | 2 | 2 | -4 | · | ·
O=C1Nc2ccccc2Cc2ccccc21 | · | · | -2 | · | · | 20* | 2 | 3
Oc1ccc2ccccc2c1/C=N/n1cnnc1 | 7 | 4 | 12 | 5 | 5 | 19* | 4 | 2
CC(C)(C)NC(=O)c1ccccc1NC(=O)c1ccc2c(c1)OCO2 | 2 | 0 | -6 | 6 | 3 | 4 | · | ·
CC(O)(c1ccc(Cl)cc1)C(c1ccccc1)c1ccccn1 (configuration not stated) | · | 12 | -7 | 15 | 11 | 2 | · | ·
Cc1c(C(=O)Nc2ccc(Oc3ccccc3)cc2)sc2nc3n(c(=O)c12)CCC3 | -6 | -10 | 1 | -6 | -18 | 21* | -2 | 0
CCOC(=O)COc1ccc2c(c1)C(=O)CC(C)(C)O2 | 1 | 3 | 3 | 5 | -1 | 19* | -1 | -1
CC1CC(C)CN(C(=O)/C(=C\c2ccccc2)c2ccccc2)C1 (configuration not stated) | 2 | 4 | -11 | -4 | 2 | -11 | · | ·
CCOC(=O)N/N=C/c1ccc(N(CC)CC)cc1O | -1 | 3 | -14 | 7 | 12 | 23* | 4 | 4
COc1ccc(/C=C/C(=O)OCC(=O)Nc2cc(S(=O)(=O)N(C)C)ccc2Cl)cc1 | 2 | 4 | 4 | 2 | -2 | -6 | · | ·
O=C(NC(NC(=S)Nc1ccc(Cl)cc1Cl)C(Cl)(Cl)Cl)c1cccc([N+](=O)[O-])c1 (configuration not stated) | -49 | -13 | -6 | -18 | -43 | -1 | · | ·
O=C(O)CCn1c(SCCOc2ccccc2)nc2ccccc21 | -4 | 6 | -4 | 6 | -3 | -11 | · | ·
O=C1NC(Cc2ccc(O)cc2)c2nc3ccc(Cl)cc3c(=O)n2-c2ccc(Cl)cc21 (configuration not stated) | 2 | · | · | · | · | · | · | ·
CCC(C)NS(=O)(=O)c1ccc(OCC(=O)NCc2cccnc2)cc1 (configuration not stated) | 13 | 3 | 6 | 10 | -4 | -6 | · | ·
O=C(CCc1ccccc1)NCCSc1ccccc1 | 0 | 5 | 5 | 7 | -1 | -6 | · | ·
O=C1N=C(N2C=CC(=C3C=CNC=C3)C=C2)/C(=C/N=NC(=O)c2ccccc2)S1 | 8 | 1 | -6 | 8 | 5 | -6 | · | ·
Cc1cc(NC(=O)c2ccc(Br)o2)ccc1NC(=O)c1ccco1 | -1 | -1 | -1 | -1 | -6 | 19* | 2 | 4
Cc1nc(CCNS(=O)(=O)c2cccs2)cs1 | -3 | 4 | -5 | 5 | 10 | 20* | 6 | 0
CCCC1=C(C(=O)OCC)C(c2sccc2C)n2ncnc2N1 (configuration not stated) | -3 | 9 | 5 | 10 | 0 | 19* | 4 | 4
CC1CCCN(CCC(=O)c2ccc(Br)cc2)C1 (configuration not stated) | 7 | 8 | -3 | 5 | 3 | 19* | 3 | -1
SMILES | pPAFAH inh | PAFAH1B2 inh | PKA-R2B act | PAFAH1B3 inh | PAFAH2 FP inh | PKA-R1A activ | R1A FP artifact | PKA-R1A act conf
CSCCC1NC(=O)C(C(C)=Nc2ccccc2)=C1O (configuration not stated) | · | 0 | 4 | 7 | -2 | 8 | · | ·
COC(=O)c1sccc1NC(=S)N1CCN(C)CC1 | 1 | 4 | 3 | 5 | 1 | -15 | · | ·
O=S(=O)(c1ccc(Br)s1)N1CCN(CCc2ccccc2)CC1 | 3 | 16 | -9 | 6 | 4 | 19* | 0 | 3
CC(C)C(=O)Nc1c2c(nc3c1CCC3)CCCC2 | -1 | 1 | 5 | 10 | 5 | 24* | 3 | 0
CC(C)=CCc1c(-c2ccc(O)cc2O)oc2c3c(cc(O)c2c1=O)OC(C)(C)C=C3 | 4 | · | · | · | · | · | · | ·
CC1CCCC(NC(=O)COC(=O)c2ccc(S(=O)(=O)N3CCOCC3)cc2)C1C (configuration not stated) | 4 | 1 | -9 | 4 | -4 | -3 | · | ·
Cc1ccc(S(=O)(=O)N2CCCCC2CCNC(=O)C(=O)NCc2ccccc2C)cc1 (configuration not stated) | 2 | 9 | -2 | -4 | 3 | -5 | · | ·
CN1CCN(CCCNCc2cn(CCC#N)c3ccccc23)CC1 | 4 | 6 | 5 | 6 | 0 | 1 | · | ·
O=C(O)C1CCC(N2C(=O)c3cccc([N+](=O)[O-])c3C2=O)CC1 (configuration not stated) | 3 | -1 | 8 | 2 | -5 | 19* | 0 | -1
Cc1c(C(=O)NC2CCCc3ccccc32)cccc1[N+](=O)[O-] (configuration not stated) | -1 | 1 | 8 | 1 | 10 | 23* | 2 | 0
COc1ccc(C(=O)NC(C)C2CC3CCC2C3)cc1 (configuration not stated) | 3 | 16 | 0 | 7 | 3 | 10 | · | ·
O=C(Cn1cnc2ccccc2c1=O)Nc1ccc(S(=O)(=O)N2CCOCC2)cc1 | -4 | 0 | 2 | 3 | -2 | 19* | 0 | 3
CC(C)(C)OC(=O)NCCc1onc(-c2ccc([N+](=O)[O-])cc2)c1C(=O)O | · | · | 4 | · | · | -2 | · | ·
Clc1c(Cl)c(Cl)c2n[nH]nc2c1Cl | -6 | 20 | -6 | 3 | 6 | -7 | · | ·
CC1CCCC(NC(=O)CSc2nnc(C(F)(F)F)n2C)C1C (configuration not stated) | -4 | 9 | 5 | 9 | -8 | 13 | · | ·
CC(NC(=O)C1CCCC1)C1CC2CCC1C2 (configuration not stated) | 3 | 11 | -3 | 8 | 3 | 20* | 2 | 0
CC(C)C(=O)NNC(=O)c1cc2sccc2s1 | 2 | 1 | -2 | 10 | 4 | 23* | -1 | 2
CCC(=O)C1CCCN(C(=O)CCc2nnc(-c3ccc(C(C)=O)s3)o2)C1 (configuration not stated) | 3 | 5 | 3 | 7 | 4 | 4 | · | ·

Source: PubChem (The Scripps Research Institute Molecular Screening Center)
